# Results published in the supplement of paper PMC6411743.
# ± gives the standard deviation of the averaged measurements. The full data set covers some 6,200 targets. This sample favours those with the largest changes.
# Tests used:
# Assay in all cases: NP40-soluble protein abundance relative to vehicle (solubility fold change) (ratio); higher = more soluble protein in presence of AMP-PNP
# [1] = target: T1, DDX49 (UniProt Q9Y6V7)
# T1 sequence (whole entry): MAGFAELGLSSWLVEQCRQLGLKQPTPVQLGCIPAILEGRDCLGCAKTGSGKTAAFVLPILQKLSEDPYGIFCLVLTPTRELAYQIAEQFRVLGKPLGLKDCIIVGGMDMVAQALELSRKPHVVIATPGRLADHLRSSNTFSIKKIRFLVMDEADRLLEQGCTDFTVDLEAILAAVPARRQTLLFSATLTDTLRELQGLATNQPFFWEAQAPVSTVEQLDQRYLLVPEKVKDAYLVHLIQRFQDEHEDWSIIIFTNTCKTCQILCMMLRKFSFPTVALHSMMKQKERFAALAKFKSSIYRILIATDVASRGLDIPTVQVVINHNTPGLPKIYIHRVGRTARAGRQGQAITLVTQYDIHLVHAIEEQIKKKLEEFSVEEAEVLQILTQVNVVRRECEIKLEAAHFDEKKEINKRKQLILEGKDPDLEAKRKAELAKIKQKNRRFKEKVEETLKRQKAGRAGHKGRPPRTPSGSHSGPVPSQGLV
# How it was run: (§1)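 Crude Jurkat lysate, prepared by Dounce homogenisation, was exposed to eight concentrations from 0.1 to 10 mM for 10 min at room temperature and then 3 min at 37 °C. Solubilisation used 0.8% NP40 with benzonase for 60 min at 4 °C, followed by ultracentrifugation and TMT labelling of the supernatant for LC-MS/MS. After vsn normalisation of intensities, each value is the fold change against the detergent-processed vehicle within each replicate, across three independent experiments.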
# [2] = target: T2, MAD1L1 (UniProt Q9Y6D9)
# T2 sequence (whole entry): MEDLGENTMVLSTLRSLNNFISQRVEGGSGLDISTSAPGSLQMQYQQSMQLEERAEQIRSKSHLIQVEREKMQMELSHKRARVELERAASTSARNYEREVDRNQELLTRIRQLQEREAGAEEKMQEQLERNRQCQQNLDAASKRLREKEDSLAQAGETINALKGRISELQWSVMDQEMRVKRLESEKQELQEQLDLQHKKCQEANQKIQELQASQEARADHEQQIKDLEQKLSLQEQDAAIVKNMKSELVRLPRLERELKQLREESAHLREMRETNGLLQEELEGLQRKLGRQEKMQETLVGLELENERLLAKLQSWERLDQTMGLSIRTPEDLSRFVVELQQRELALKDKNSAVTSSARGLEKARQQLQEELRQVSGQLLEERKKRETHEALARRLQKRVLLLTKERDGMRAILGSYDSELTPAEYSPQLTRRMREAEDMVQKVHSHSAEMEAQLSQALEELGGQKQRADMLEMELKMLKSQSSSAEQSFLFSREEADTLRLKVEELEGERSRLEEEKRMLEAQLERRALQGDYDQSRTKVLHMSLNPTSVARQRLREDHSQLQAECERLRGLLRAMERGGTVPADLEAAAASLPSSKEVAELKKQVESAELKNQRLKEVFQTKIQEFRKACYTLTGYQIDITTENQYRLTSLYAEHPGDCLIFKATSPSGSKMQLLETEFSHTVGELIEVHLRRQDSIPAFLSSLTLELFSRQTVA
# How it was run: as §1
# [3] = target: T3, OAS3 (UniProt Q9Y6K5)
# T3 sequence (whole entry): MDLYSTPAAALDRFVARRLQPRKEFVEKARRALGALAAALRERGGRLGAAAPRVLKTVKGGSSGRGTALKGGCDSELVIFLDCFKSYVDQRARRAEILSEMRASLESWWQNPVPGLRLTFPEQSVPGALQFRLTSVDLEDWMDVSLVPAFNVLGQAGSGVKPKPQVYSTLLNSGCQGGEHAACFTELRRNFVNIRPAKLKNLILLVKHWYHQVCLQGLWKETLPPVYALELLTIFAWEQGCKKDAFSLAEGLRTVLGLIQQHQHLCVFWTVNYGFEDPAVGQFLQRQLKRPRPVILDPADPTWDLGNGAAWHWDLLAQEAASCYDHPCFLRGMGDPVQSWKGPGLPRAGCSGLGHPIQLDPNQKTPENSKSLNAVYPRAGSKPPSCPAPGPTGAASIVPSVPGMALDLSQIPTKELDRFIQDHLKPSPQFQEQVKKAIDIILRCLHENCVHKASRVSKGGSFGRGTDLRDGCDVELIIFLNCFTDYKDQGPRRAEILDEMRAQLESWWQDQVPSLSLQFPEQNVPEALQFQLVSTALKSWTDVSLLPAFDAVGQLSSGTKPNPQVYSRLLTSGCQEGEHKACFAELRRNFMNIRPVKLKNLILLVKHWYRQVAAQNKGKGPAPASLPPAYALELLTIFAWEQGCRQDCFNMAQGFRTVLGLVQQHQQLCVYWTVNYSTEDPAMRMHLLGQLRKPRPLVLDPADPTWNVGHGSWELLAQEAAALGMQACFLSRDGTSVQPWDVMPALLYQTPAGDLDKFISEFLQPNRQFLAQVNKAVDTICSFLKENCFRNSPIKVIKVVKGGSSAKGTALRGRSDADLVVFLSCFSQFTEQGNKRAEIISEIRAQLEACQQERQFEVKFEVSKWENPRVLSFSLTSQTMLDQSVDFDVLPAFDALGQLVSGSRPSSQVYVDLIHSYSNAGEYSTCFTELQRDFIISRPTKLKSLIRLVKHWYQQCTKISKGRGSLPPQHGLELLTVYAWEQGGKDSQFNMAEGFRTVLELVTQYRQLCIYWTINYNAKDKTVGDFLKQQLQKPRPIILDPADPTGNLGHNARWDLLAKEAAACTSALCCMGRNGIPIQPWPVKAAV
# How it was run: as §1
# [4] = target: S4R3R2 (UniProt Q9NXR5)
# Chain of S4R3R2 (Q9NXR5 whole entry, one chain of several): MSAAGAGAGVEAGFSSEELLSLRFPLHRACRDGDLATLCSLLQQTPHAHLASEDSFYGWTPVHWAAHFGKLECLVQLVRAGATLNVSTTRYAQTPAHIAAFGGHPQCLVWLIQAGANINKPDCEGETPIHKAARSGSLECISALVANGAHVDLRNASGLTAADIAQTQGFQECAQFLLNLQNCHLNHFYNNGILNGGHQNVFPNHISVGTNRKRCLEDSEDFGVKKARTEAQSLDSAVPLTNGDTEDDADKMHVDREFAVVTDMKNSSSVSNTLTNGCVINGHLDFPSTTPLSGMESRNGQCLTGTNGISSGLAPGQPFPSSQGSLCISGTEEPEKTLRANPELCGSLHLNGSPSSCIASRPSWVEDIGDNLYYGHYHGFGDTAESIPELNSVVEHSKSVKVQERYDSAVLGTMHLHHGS
# How it was run: as §1
compound,measurement,setting,value
Nc1ncnc2c1ncn2[C@@H]1O[C@H](COP(=O)(O)OP(=O)(O)NP(=O)(O)O)[C@@H](O)[C@H]1O [adenylyl imidodiphosphate],NP40-soluble protein abundance,[1]; concentration: 1mM,1.09 ± 0.076
same,NP40-soluble protein abundance,[1]; concentration: 2mM,1.13 ± 0.092
same,NP40-soluble protein abundance,[1]; concentration: 4mM,1.15 ± 0.12
same,NP40-soluble protein abundance,[1]; concentration: 6mM,1.13 ± 0.1
same,NP40-soluble protein abundance,[1]; concentration: 8mM,1.15 ± 0.12
same,NP40-soluble protein abundance,[1]; concentration: 10mM,1.24 ± 0.21
same,NP40-soluble protein abundance,[2]; concentration: 1mM,1.02 ± 0.028
same,NP40-soluble protein abundance,[2]; concentration: 2mM,1.03 ± 0.039
same,NP40-soluble protein abundance,[2]; concentration: 4mM,1.02 ± 0.047
same,NP40-soluble protein abundance,[2]; concentration: 6mM,0.986 ± 0.021
same,NP40-soluble protein abundance,[2]; concentration: 8mM,0.983 ± 0.046
same,NP40-soluble protein abundance,[2]; concentration: 10mM,1 ± 0.057
same,NP40-soluble protein abundance,[3]; concentration: 1mM,1.01 ± 0.012
same,NP40-soluble protein abundance,[3]; concentration: 2mM,1.02 ± 0.04
same,NP40-soluble protein abundance,[3]; concentration: 4mM,1.02 ± 0.032
same,NP40-soluble protein abundance,[3]; concentration: 6mM,0.998 ± 0.033
same,NP40-soluble protein abundance,[3]; concentration: 8mM,1.02 ± 0.043
same,NP40-soluble protein abundance,[3]; concentration: 10mM,0.998 ± 0.018
same,NP40-soluble protein abundance,[4]; concentration: 1mM,1.04 ± 0.031
same,NP40-soluble protein abundance,[4]; concentration: 2mM,1.05 ± 0.063
same,NP40-soluble protein abundance,[4]; concentration: 4mM,1.02 ± 0.027
same,NP40-soluble protein abundance,[4]; concentration: 6mM,1.01 ± 0.041
same,NP40-soluble protein abundance,[4]; concentration: 8mM,0.983 ± 0.011
same,NP40-soluble protein abundance,[4]; concentration: 10mM,0.983 ± 0.022
